A selection: hits, their analogues and other compounds. The true share with any hit is near 5.2%.
TrxR1 inh: rat TrxR1 inhibition; recombinant rTrxR1, NADPH fluorescence consumption, selenite substrate; Potency, µM (highest dose often 114 µM), without a hit: at the top dose activity change, negative = inhibition, hits mostly inhibitors; 390,000 tested, 1% active; AID 588453; also: potency is read from the fitted curve at half-maximal effect; % is scaled to controls: 0 for no effect and ±100 for the full control effect; nearly all actives have a fitted effect of over 65% in size
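Rat TrxR1 (90 nM in the dispensed reagent) was pre-reduced with 400 uM NADPH for 5 min at room temperature, then incubated with compound for 15 min. After 400 uM selenite was added, NADPH fluorescence (Ex 340/Em 450 nm) was followed for 8 min.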
Sfp PPTase inh: blocks B. subtilis Sfp PPTase activity; Q9F4F7; Biochemical Sfp PPTase activity, qHTS; Potency, µM, without a hit: largest response in the series, negative = inhibition, usual class: inhibitors; 310,000 tested, 3.5% active;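 also: the enzyme is Sfp with the accession as filed and its product quenches rhodamine fluorescence; potency is read from the fitted curve at half-maximal effect; 0% = enzyme reaction without inhibitor and -100% = no enzyme wells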
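Fluorescence-quenching assay with 15 nM Sfp, 5 uM rhodamine-CoA and 12.5 uM BHQ-2-labelled ybbR peptide in pH 7.6 Hepes/MgCl2 buffer. Enzyme was pre-incubated with compound for 15 min at room temperature. Rate was taken from the 30-min fluorescence change (525/598 nm).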
TrxR1 substrate: is turned over as a substrate by rat TrxR1 | O89049 | purified TrxR1 substrate turnover, NADPH consumption readout | Potency, µM (highest dose often 114 µM), for the others: at the highest dose activity change, negative = substrate turnover | 390,000 tested, 0.01% active | AID 588456; also: potency is read from the fitted curve at half-maximal effect; % is scaled to controls: 0 for no effect and ±100 for the full control effect; nearly all actives have a fitted effect of over 50% in size
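Rat TrxR1, dispensed at 90 nM, was prereduced with 400 uM NADPH (final) for 5 min at ~22 deg C, then incubated with compound 15 min before 400 uM selenite. A first-read NADPH fluorescence drop versus no-compound background flagged substrates.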
PLK1 PBD block: blocks phosphopeptide binding to human PLK1 polo-box domain; 360,000 tested, 2.8% active; Plk1 PBD binding of FITC phosphopeptide, fluorescence polarization; P53350; AID 720504; Potency, µM, for inactives: max response, negative = inhibition, actives largely listed as inhibitors; also: potency is read from the fitted curve at half-maximal effect; series mostly up to about 57 µM; % is scaled to controls: 0 for no effect and ±100 for the full control effect; nearly all actives have a fitted effect of over 65% in size
VDR inhibitor: inhibitors of human vitamin D receptor; Potency, µM, without a hit: max response, negative = inhibition, actives largely listed as inhibitors; P11473; AID 504847; 400,000 tested, 0.93% active; VDR-SRC2-3 peptide fluorescence polarization, 2 h; also: potency is read from the fitted curve at half-maximal effect; % is scaled to controls: 0 for no effect and ±100 for the full control effect
Target sequence (P11473 whole entry, looked up): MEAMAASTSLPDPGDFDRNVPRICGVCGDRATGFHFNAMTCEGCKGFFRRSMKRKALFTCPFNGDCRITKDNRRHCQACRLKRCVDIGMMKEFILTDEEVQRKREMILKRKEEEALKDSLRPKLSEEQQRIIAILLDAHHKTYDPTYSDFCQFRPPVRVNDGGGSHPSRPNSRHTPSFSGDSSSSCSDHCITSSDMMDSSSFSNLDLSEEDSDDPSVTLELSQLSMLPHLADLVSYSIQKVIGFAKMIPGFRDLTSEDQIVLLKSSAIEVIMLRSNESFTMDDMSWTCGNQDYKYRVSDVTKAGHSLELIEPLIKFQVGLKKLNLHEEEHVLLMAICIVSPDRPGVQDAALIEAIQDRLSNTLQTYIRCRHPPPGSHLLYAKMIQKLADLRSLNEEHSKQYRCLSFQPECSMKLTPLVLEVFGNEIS
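Fluorescence polarization assay of small-molecule disruption of VDR binding to coregulator peptide SRC2-3. Compounds and controls pin-transferred, then read after 2 h incubation at ambient room temperature.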
mIDH1 inhibitor: human IDH1 R132H inhibition; IDH1-R132H enzyme, NADPH consumption, diaphorase/resazurin fluorescence; Potency, µM (titrated, usually from 76.6 µM), for the others: at the top dose activity change, negative = inhibition, actives largely listed as inhibitors; 390,000 tested, 0.093% active; AID 602179; also: potency is read from the fitted curve at half-maximal effect; % is scaled to controls: 0 for no effect and ±100 for the full control effect; nearly all actives have a fitted effect of over 65% in size
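IDH1-R132H (0.5 ug/mL dispensed) in pH 7.5 Tris buffer was preincubated 30 min with compound, then given a substrate mix of 0.016 mM NADPH and 2 mM alpha-KG for 80 min at room temperature; remaining NADPH was read by diaphorase/resazurin fluorescence.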
Sfp inh conf: confirmation of Bacillus subtilis Sfp PPTase inhibitors. shares compounds with Sfp PPTase inh. Sfp PPTase enzymatic assay, qHTS titration. Potency, µM (doses to about 114 µM), inactives show at the top dose activity change, negative = inhibition, usual class: inhibitors. 380 tested, 79% active. AID 2701;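 also: potency is read from the fitted curve at half-maximal effect; plate controls were uninhibited Sfp reaction for no effect and no enzyme control for full effect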
Target sequence (Q9F4F7 whole entry, looked up): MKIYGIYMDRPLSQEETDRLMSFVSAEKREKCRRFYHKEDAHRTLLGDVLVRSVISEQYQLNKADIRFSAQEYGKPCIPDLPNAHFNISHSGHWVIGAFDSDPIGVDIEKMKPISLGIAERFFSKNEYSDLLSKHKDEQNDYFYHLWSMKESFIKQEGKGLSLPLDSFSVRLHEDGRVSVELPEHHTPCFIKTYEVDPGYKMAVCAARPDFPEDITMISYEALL
Sfp gel assay: Inhibits Bacillus subtilis Sfp phosphopantetheinyl transferase | AID 2707 | Potency, µM, usual class: inhibitors | purified Sfp, gel-based phosphopantetheinylation read-out | shares compounds with Sfp PPTase inh | 210 tested, 20% active;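 active = potency below 100 µM; inconclusive = dose-dependent response but potency above 100 µM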;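 also: band intensities scaled against SCH202676 control wells before curve fitting; potency is an IC50 for inhibitors of Sfp transfer activity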
USP1-UAF1 confirm: USP1-UAF1 deubiquitinase inhibition validated; Ub-Rhodamine cleavage, fluorescence kinetic read; shares compounds with VDR inhibitor; Potency, µM (highest dose often 114 µM), for inactives: at the highest dose activity change, negative = inhibition, most hits filed as inhibitors; 50 tested, 50% active; AID 540327
TbPYK confirm: Trypanosoma brucei pyruvate kinase inhibition, cherry-pick confirmation; shares compounds with PLK1 PBD block; Potency, µM (top dose mostly 76.9 µM), without a hit: top-dose activity change, negative = inhibition, hits mostly inhibitors; recombinant TbPYK, Kinase-Glo ATP luminescence; 890 tested, 67% active; AID 720569; also: potency is read from the fitted curve at half-maximal effect; % is scaled to controls: 0 for no effect and ±100 for the full control effect; nearly all actives have a fitted effect of over 70% in size
TbPYK orthogonal: TbPYK inhibition, orthogonal confirmation | 890 tested, 62% active | shares compounds with PLK1 PBD block | Potency, µM (series often up to 76.9 µM), inactives show at the top dose activity change, negative = inhibition, most hits filed as inhibitors | recombinant TbPYK, ADP-Glo luminescence, 60 min | AID 720584; also: potency is read from the fitted curve at half-maximal effect; % is scaled to controls: 0 for no effect and ±100 for the full control effect; nearly all actives have a fitted effect of over 75% in size
* marks the source's active call; other numbers are inactive results; [ ] = remark or other dose. Unless noted, calls follow the shape of the dose curve; as a rule, active = well fitted curve in the direction sought with a large enough effect; inconclusive = small, poorly fitted or top-dose-only effect, or another doubt; inactive = no such curve, though single readings can be large; an effect the other way counts as inactive or inconclusive.

Screening CC(=O)O[C@H]1C(=O)[C@@]2(C)C([C@H](OC(=O)c3ccccc3)[C@]3(O)C[C@H](OC(=O)[C@H](O)[C@@H](NC(=O)c4ccccc4)c4ccccc4)C(C)=C1C3(C)C)[C@]1(OC(C)=O)CO[C@@H]1C[C@@H]2OC(=O)[C@H](C)NC(=O)c1ccc(-c2c3ccc(=O)cc-3oc3cc(O)ccc23)c(C(=O)O)c1 (stereo not given in full) returned Sfp PPTase inh -1% and VDR inhibitor -14%.
Screening CCOC(=O)Nc1ccc(NCc2ccc(F)cc2)nc1N returned TrxR1 inh 11µM*, Sfp PPTase inh 35µM*, TrxR1 substrate 28%[57.1 µM], PLK1 PBD block 7.5µM*, VDR inhibitor 6.3µM*, mIDH1 inhibitor 15%, Sfp inh conf 15µM*, TbPYK confirm 4.5µM* and TbPYK orthogonal 11µM*.
For CCC(C)C(=O)c1c(O)c(C)c2oc3c(C)c(O)c(C(=O)C(C)CC)c(O)c3c2c1O (stereo not given) the results were Sfp PPTase inh -7% and VDR inhibitor -15%.
For O=C(/C=C/c1ccc(Cl)cc1)N[C@@]12CCC(=O)[C@@H]3Oc4c(O)ccc5c4[C@@]31CCN(CC1CC1)C2C5 the results were Sfp PPTase inh 16% and VDR inhibitor 1%.
CCOC(=O)C1CCN(/C=C2/C(=O)NC(=S)N(c3ccccc3F)C2=O)CC1 was read as TrxR1 inh 0%, Sfp PPTase inh -9%, TrxR1 substrate -1%, PLK1 PBD block 0%, VDR inhibitor -14% and mIDH1 inhibitor 0%.
O=C1NC(=O)N(c2ccccc2)C(=O)/C1=C/c1coc2ccc(O)cc2c1=O was read as TrxR1 inh 22µM*, Sfp PPTase inh 50µM*, TrxR1 substrate -2%, PLK1 PBD block 12µM*, VDR inhibitor 50µM*, mIDH1 inhibitor 6%, TbPYK confirm 22µM* and TbPYK orthogonal inconclusive.
`Nc1ncnc2c1ncn2[C@@H]1O[C@@H]2CO[P@](=O)(S)O[C@H]2[C@H]1O` gave Sfp PPTase inh -4% and VDR inhibitor -2%.
For O=C1NC(=O)N(Cc2ccc(F)cc2)C(=O)/C1=C\c1ccc([N+](=O)[O-])s1 the results were TrxR1 inh 40µM*, Sfp PPTase inh 40µM*, TrxR1 substrate -11%, PLK1 PBD block 2.7µM*, VDR inhibitor inconclusive, mIDH1 inhibitor 7%, TbPYK confirm 14µM* and TbPYK orthogonal 16µM*.
For CC(Cc1ccccc1)NC(N)=O (stereo not given) the results were TrxR1 inh 4%, Sfp PPTase inh 15%, TrxR1 substrate -3%, PLK1 PBD block -7%, VDR inhibitor 0% and mIDH1 inhibitor -4%.
CC/C=C\C/C=C\C/C=C\C/C=C\C/C=C\CCCC(=O)NCCO was read as Sfp PPTase inh -6% and VDR inhibitor -5%.
`NC(N)=Nc1ccc2[nH]c3c(c2c1)C[C@@]1(O)[C@H]2Cc4ccc(O)c5c4[C@@]1(CCN2CC1CC1)[C@H]3O5` gave TrxR1 inh 27µM*, TrxR1 substrate 20%[57.1 µM], PLK1 PBD block 0.95µM*, VDR inhibitor 35µM*, mIDH1 inhibitor -9% and USP1-UAF1 confirm inconclusive.
Screening COc1cc(C=C2C(=O)NC(=O)NC2=O)ccc1OCc1ccc([N+](=O)[O-])cc1 returned TrxR1 inh inconclusive, Sfp PPTase inh 32µM*, TrxR1 substrate 4%[57.1 µM], PLK1 PBD block 6.7µM*, VDR inhibitor inconclusive, mIDH1 inhibitor 10%, TbPYK confirm 13µM* and TbPYK orthogonal 28µM*.
`CC[C@@H]1/C=C/C=C/C[C@H](C)[C@@H](O)[C@](C)(O)C(=O)[C@H](C)[C@@H](O)[C@H](C)C(=O)[C@H](C)[C@@H](O)[C@H](C)/C=C/C(=O)O[C@H]2[C@@H](C)[C@@H](CC1)O[C@@]1(CC[C@@H](C)[C@@H](C[C@H](C)O)O1)[C@@H]2C` gave Sfp PPTase inh 0.0006µM*, VDR inhibitor inconclusive, Sfp inh conf 0% and Sfp gel assay inactive.
Screening COc1ccc(N2C(=O)/C(=C/c3cccs3)C(=O)NC2=S)cc1 returned TrxR1 inh 7.9µM*, Sfp PPTase inh 8.9µM*, TrxR1 substrate -2%[57.1 µM], PLK1 PBD block 2.1µM*, VDR inhibitor -2%, mIDH1 inhibitor 15%, TbPYK confirm 16µM* and TbPYK orthogonal 25µM*.
